Bioassay records from PubChem BioAssay.
MEKK2 mut-MEK5 – signal of MEK5 binding to mutant human MEKK2 PB1 domain. bead flow cytometry, Alexa488-MEK5 binding to MEKK2 mutant. percent response, % at 10 µM. 290,000 tested, 0.35% active; in the data active = percent response above about 24%, passing the limit was not always enough
GRK2 inh – human GRK2 inhibition via aptamer displacement | inhibition of aptamer binding, % at 10 µM | bead flow cytometry, FAM-aptamer displacement from GRK2 | AID 488847 | P25098 | 330,000 tested, 0.59% active;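 active = inhibition of aptamer binding above 40%, roughly 3 SD of noise, on plates passing a quality check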;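 note: median bead fluorescence of bound FAM aptamer so fluorescent compounds give negative values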
Target sequence (P25098 whole entry, looked up): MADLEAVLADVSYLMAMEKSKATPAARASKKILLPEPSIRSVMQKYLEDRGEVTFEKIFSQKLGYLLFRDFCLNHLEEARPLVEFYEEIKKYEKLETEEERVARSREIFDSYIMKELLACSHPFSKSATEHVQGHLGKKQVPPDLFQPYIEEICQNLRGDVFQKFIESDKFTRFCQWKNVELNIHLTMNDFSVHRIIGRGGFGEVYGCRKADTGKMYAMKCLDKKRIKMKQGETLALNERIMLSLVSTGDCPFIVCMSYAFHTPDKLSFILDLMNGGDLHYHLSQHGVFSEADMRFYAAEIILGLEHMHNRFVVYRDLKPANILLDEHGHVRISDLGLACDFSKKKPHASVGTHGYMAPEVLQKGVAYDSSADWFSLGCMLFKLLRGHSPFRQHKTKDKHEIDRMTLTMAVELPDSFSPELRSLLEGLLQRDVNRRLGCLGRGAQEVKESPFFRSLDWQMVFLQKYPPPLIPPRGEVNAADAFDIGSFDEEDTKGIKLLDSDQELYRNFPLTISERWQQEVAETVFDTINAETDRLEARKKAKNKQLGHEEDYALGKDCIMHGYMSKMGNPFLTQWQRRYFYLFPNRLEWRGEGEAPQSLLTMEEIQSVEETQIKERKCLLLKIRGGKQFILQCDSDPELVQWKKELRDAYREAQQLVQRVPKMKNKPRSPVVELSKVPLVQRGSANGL
MEKK3 PB1 HTS – MEKK3-MEK5 PB1 interaction, increase or decrease; Q99759; bead-based flow cytometry, Alexa488-MEK5 binding to MEKK3; actives lie on both sides; 0 = blocked by unlabeled MEK5, 100 = vehicle; binding response (% of control), % at 10 µM; 290,000 tested, 1.4% active; AID 1529;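 active = binding response more than 3 SD above or below the average of its plate-row segment, actives on both sides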;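 note: Alexa488 bead fluorescence after subtracting the streptavidin-only scavenger bead signal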
MEKK2 WT-MEK5 – raises or lowers MEK5 binding to wildtype human MEKK2 PB1 domain. Q9Y2U5. 290,000 tested, 1.1% active. binding response (% of control), % at 10 µM. bead flow cytometry, Alexa488-MEK5 binding to MEKK2 WT; actives lie on both sides; in the data active = binding response below about 67% or above about 130%
* = called active by the depositor; / = no result shown; [ ] = remark or other dose. Shown are actives, neighbours in structure and some others; about 2.5% of the full set was active somewhere.

SMILES	MEKK2 mut-MEK5	GRK2 inh	MEKK3 PB1 HTS	MEKK2 WT-MEK5
CS(=O)(=O)N(CC(=O)NCc1ccc(Cl)cc1)C1CCCCC1	4.0	2.0	98.0	100.0
CCOC(=O)C1CCN(C(=O)COC(=O)CN(C)S(=O)(=O)c2ccc(NC(C)=O)cc2)CC1	1.0	0.0	100.0	103.0
N=c1c2c(ncn1CCCO)Oc1cc(O)ccc1C2c1ccccc1 (stereo not drawn)	4.0	1.0	106.0	-4.0*
Cc1ccc(NC(=O)C[n+]2cc(-c3ccccc3)n3c2CCC3)cc1	-15.0	0.0	83.0	91.0
Cc1ccc(C)n1-c1ccc(C(=O)O)cc1	-1.0	82.0*	98.0	100.0
Cc1ccc(N2NC(=O)/C(=C/c3ccc(-c4ccc(Cl)c(C(=O)O)c4)o3)C2=O)cc1	-1.0	0.0	101.0	99.0
O=C1Nc2ccc(Br)cc2C12NNc1ccccc1O2 (stereo not drawn)	-5.0	5.0	93.0	-4.0*
O=C1Nc2cc(C(=O)NCCCN3CCCC3)ccc2S/C1=C\c1ccccc1	18.0	0.0	105.0	153.0*
Nc1nn(-c2ccccc2)c(N)c1N=Nc1ccccc1F	0.0	0.0	129.0*	102.0
Cc1c(C(=O)O)cccc1-c1ccc(/C=C2/NC(=O)N(c3ccccc3)C2=O)o1	2.0	12.0	99.0	-10.0*
Cc1ccccc1OCC(O)CN1CCC(C)CC1 (stereo not drawn)	-47.0	0.0	1.0*[inhibitor]	0.0*[inhibitor]
CCOC(=O)N1CCN(S(=O)(=O)c2ccc(C(=O)N(CCCN(C)C)c3nc4c(F)cc(F)cc4s3)cc2)CC1	/	0.0	/	/
CN(C)c1nc(-c2cccnc2)nc(-c2ccccc2)c1C#N	0.0	0.0	98.0	99.0
O=C(CC1CC2CCC1C2)N1CCN(S(=O)(=O)c2ccccc2F)CC1 (stereo not drawn)	/	1.0	/	/
COc1ccc(OC)c(C2C(C(=O)c3ccc(C)o3)=C(O)C(=O)N2CCN2CCOCC2)c1 (stereo not drawn)	-2.0	2.0	96.0	101.0
Cc1cc(-c2ccccc2)nc(SC(C(=O)O)c2ccccc2)n1 (stereo not drawn)	4.0	4.0	103.0	-1.0*
COc1ccc(-c2cnc(N)n2C)cc1	-36.0	1.0	98.0	-8.0*
Clc1nc(N2CCOCC2)ncc1Br	2.0	1.0	91.0	-4.0*
CC(CC(=O)Nc1ccc(S(=O)(=O)Nc2ncccn2)cc1)c1ccccc1 (stereo not drawn)	5.0	0.0	103.0	101.0
CC1CCCCC1NC(=O)CCS(=O)(=O)c1ccc(Cl)cc1 (stereo not drawn)	/	27.0	/	/
O=C(/C=C1\NC2(CCCC2)Cc2ccccc21)C(=O)N/N=C/c1ccccc1O	0.0	2.0	174.0*	102.0
O=C(CNC(c1ccccc1)c1ccccc1)NCc1ccccc1Cl	8.0	0.0	107.0	106.0
CCC1CCCCN1CCCNC(=O)c1ccc(/C=C2/Sc3ccccc3NC2=O)cc1 (stereo not drawn)	15.0	0.0	104.0	151.0*
COc1ccccc1-n1c(SCC(=O)Nc2ccc(NC(C)=O)cc2)nc2c([nH]c3ccccc32)c1=O	4.0	0.0	100.0	101.0
Cc1ccc(S(=O)(=O)Nc2ccc(NC(=O)c3c(F)c(F)c(F)c(F)c3F)cc2)cc1	-4.0	0.0	104.0	98.0
SMILES	MEKK2 mut-MEK5	GRK2 inh	MEKK3 PB1 HTS	MEKK2 WT-MEK5
CC(=O)N1CCCC1(C(=O)O)c1ccccc1 (stereo not drawn)	2.0	0.0	100.0	-3.0*
Cc1cc(Cl)c2oc(C(=O)N(C)CC3CCOCC3)c(C)c2c1	-39.0	2.0	31.0*[inhibitor]	43.0*[inhibitor]
COc1ccc(/C=N/NC(=O)CNC(=O)COc2ccccc2)cc1	-60.0	1.0	83.0	4.0*
COc1cc(/C=N/NC(=O)C(=O)/C=C2\NC3(CCCC3)Cc3ccccc32)ccc1O	9.0	2.0	101.0	106.0
O=C1Nc2cc(C(=O)NCCCN3CCOCC3)ccc2S/C1=C/c1cccc(Cl)c1	16.0	0.0	102.0	147.0*
CC1CCC(C(C)C)C(OCC(O)C[N+]2(C)CCCCC2)C1 (stereo not drawn)	-12.0	0.0	94.0	85.0
Cc1onc(-c2ccccc2)c1C(=O)OCC(=O)NCc1ccc(F)cc1	1.0	0.0	100.0	99.0
CCOc1ccc(NCc2cccn2-c2nnc(N3CCC(C(=O)NCCCN4CC(C)CC(C)C4)CC3)s2)cc1 (stereo not drawn)	23.0	0.0	105.0	137.0*
COc1ccc(CSc2ncn[nH]2)cc1[N+](=O)[O-]	0.0	5.0	100.0	97.0
c1ccc(CSc2ccc(-c3ccc4c(c3)OCO4)nn2)cc1	10.0	1.0	101.0	110.0
Cc1cccc(Oc2c(C=O)c3ccccc3n2C)c1	-3.0	0.0	92.0	96.0
CCOC(=O)C1CCN(c2ccc(Cl)nn2)CC1	4.0	3.0	105.0	-3.0*
COc1cc(/C(C)=N/Nc2ccc(C(=O)O)cc2)cc(OC)c1OC	-1.0	71.0*	104.0	105.0
CCN(CC)c1ccc(/C=C/C(=O)C2C(=O)C=C(C)OC2=O)cc1 (stereo not drawn)	61.0*	0.0	108.0	72.0
Cc1ccc2oc(=O)c3cc(C(=O)NCCCN4CCCC(C)C4)sc3c2c1 (stereo not drawn)	16.0	0.0	105.0	136.0*
O=C(Nc1ccccn1)C1(c2cccs2)CCOCC1	-1.0	1.0	90.0	92.0
CCOC(=O)c1cnn(CCOC(=O)C2CC2)c1NC(=O)C1CC1	9.0	0.0	103.0	102.0
CCOc1cc(C(=O)NC2CCCCCCC2)cc(OCC)c1OCC	/	0.0	/	/
O=C(Cn1cnc2c(NC(=O)OCc3ccccc3)ncnc21)NCc1ccccn1	/	0.0	/	/
O=c1cc(N2CCOCC2)c2ccccc2o1	7.0	1.0	97.0	105.0
NS(=O)(=O)c1ccc(CCNC(=S)NC2CCCC2)cc1	-15.0	4.0	95.0	-10.0*
C=CCN(C(=O)c1oc2c(Cl)cc(C)cc2c1C)C1CCS(=O)(=O)C1 (stereo not drawn)	-1.0	0.0	97.0	100.0
Oc1ccc(-c2nc3ccccc3s2)c(O)c1	2.0	0.0	93.0	-2.0*
CC(=O)N(C1=C(N2CCOCC2)C(=O)c2ccccc2C1=O)c1ccc(C(=O)O)cc1	2.0	1.0	99.0	-1.0*
COc1ccc(-n2nc3c(c2NC(=O)C2CC(=O)N(c4ccccc4)C2)CS(=O)(=O)C3)cc1 (stereo not drawn)	0.0	1.0	102.0	105.0
Cc1ccc2nc(CSc3nc(C)ccc3C#N)[nH]c2c1	10.0	0.0	109.0	107.0
O=S(=O)(c1ccccc1)N1CCN(c2ncccn2)CC1	10.0	0.0	102.0	101.0
Nc1ccc(O)c(-c2nc3ccccc3s2)c1	0.0	0.0	94.0	97.0
